This assay deals with T1, v3.1_PPR14 (Artificial Sequence).
T1 chain: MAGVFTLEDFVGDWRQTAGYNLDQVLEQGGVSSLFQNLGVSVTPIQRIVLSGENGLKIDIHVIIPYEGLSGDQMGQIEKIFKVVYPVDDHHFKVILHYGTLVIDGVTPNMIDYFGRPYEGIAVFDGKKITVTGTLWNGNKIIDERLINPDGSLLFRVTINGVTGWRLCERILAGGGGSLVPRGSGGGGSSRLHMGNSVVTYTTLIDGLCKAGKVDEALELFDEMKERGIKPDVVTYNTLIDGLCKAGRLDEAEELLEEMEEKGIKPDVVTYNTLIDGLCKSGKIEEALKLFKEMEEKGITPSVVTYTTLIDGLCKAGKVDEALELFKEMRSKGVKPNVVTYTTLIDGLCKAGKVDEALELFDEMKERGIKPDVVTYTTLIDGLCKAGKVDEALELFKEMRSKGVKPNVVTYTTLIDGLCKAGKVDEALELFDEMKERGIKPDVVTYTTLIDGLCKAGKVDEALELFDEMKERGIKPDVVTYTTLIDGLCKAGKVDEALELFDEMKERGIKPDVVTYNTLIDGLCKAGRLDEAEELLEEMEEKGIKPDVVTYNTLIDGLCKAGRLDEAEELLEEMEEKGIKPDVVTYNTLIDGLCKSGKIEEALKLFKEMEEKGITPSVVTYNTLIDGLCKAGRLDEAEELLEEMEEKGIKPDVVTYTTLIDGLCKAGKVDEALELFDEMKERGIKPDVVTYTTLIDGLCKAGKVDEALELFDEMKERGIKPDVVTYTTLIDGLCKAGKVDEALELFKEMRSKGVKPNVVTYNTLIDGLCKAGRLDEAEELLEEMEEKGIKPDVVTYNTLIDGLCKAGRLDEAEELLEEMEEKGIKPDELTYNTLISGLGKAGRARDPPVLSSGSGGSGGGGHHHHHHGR
Put plainly: RPB-ELISA. As to conditions: tags: N-terminal luciferase, C-terminal 6xHis; label: 5'-biotin; ssRNA. As to the method: RNA probes consisting of a designed 30-base sequence containing 18 bases of the target sequence and modified by biotinylation at the 5′ end (RNA_1, RNA_2, RNA_3, RNA_4, and RNA_5, SEQ ID NOS: 61 to 65) were synthesized (Grainer). To a streptavidin-coated plate (Thermo fisher), the 5′-end biotinylated RNA probes were added, reaction was allowed at room temperature for 30 minutes, and the plate was washed with a lysis buffer (20 mM Tris-HCl, pH 7.6, 150 mM NaCl, 5 mM MgCl₂, 0.5% NP-40, 1 mM DTT, 0.1% BSA). For background measurement, wells to which RNA was not added, but 100 μL of the lysis buffer, 1 μL of 100 mM DTT, and 1 μL of 40 unit/4 RNase inhibitor (Takara, 2313A) were added were also prepared. Then, 200 μL of a blocking buffer (20 mM Tris-HCl, pH 7.6, 150 mM NaCl, 5 mM MgCl₂, 0.5% NP-40, 1 mM DTT, 1% BSA) was added, and the plate surface was blocked at room temperature for 30 minutes. Then, 100 μL of E. coli lysate containing luciferase-fused PPR protein having a luminescence level of 1.5×10⁸ LU/μL was added to each well, and the binding reaction was allowed at room temperature for 30 minutes. The well was washed 5 times with 200 μL of a washing buffer (20 mM Tris-HCl, pH 7.6, 150 mM NaCl, 5 mM MgCl₂, 0.5% NP-40, 1 mM DTT). […] The background (luminescence signal value obtained with adding the PPR protein and without adding RNA) was subtracted from the luminescences of the samples to which a solution containing each RNA and PPR protein was added, and the obtained values were used as the binding powers between the PPR protein and RNA.
By using the V3.1 motif, PPR proteins for the same 23 kinds of target sequences were similarly prepared (SEQ ID NOS: 411 to 433 for the nucleotide sequences, and SEQ ID NOS: 434 to 456 for the amino acid sequences), and bindings of all the combinations were analyzed by using RPB-ELISA. The experimental method was the same as that used in Example 3.
In the case of GGUUAGAGAUACAGUGUG, the binding signal was found to be 22.5 log2 luminescence.

On to GUGGGGGUGGUAGGAAAU, for which the binding signal amounted to 20.1 log2 luminescence.
